We go through 94 compounds from PubChem BioAssay AID626 (Vanderbilt High Throughput Screening Facility, 2007).

SMILES strings stand for the structures. The whole screen tested about 64,000 compounds, of which about 1,900 (3%) were called active.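 How the source made its calls: active means fluorescence rise, raw or as B-score row- and column-corrected plate score, outside the 99.7% band of its plate's samples, either direction; inactive means the rest.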 For the sample, actives were picked, then their nearest neighbours and some compounds at random.

This test relates to Muscarinic acetylcholine receptor M1. The test is described as follows: M1 muscarinic receptor agonists, primary screen, CHO-M1 cells, Fluo-4 calcium, agonist mode (AID 626). Conditions: Fluo-4 calcium fluorescence, at 10 µM, stronger effect = higher value.
Consider `NC(=S)c1ccc(C(N)=S)o1`, for which the B-score was 2.43 (inactive). Consider `CCOC(=O)C1CCN(C(=O)Nc2ccc(Cl)cc2)CC1`, for which the B-score is 0.00389 (inactive). Take `c1ccc(Cc2nn3c(Cn4cnc5ccccc54)nnc3s2)cc1`: the B-score was 0.391 (inactive). For `CC(=O)Nc1cccc(Oc2cc(C#N)c(C#N)cc2N2CCOCC2)c1`, the B-score was 0.0039 (inactive). The result for `c1ccc(-c2oc3ncnc(N4CCOCC4)c3c2-c2ccccc2)cc1` reads -0.65 (inactive); that for `C(=N\n1cnnc1)/c1cccnc1`, 7.81 (active).

With `COc1ccc(S(=O)(=O)N2CCC(C(=O)N3CCc4ccccc4C3)CC2)cc1OC`, the B-score is 0.201 (inactive). Take `COc1ccc(CN(C(=O)c2cccs2)c2nccs2)cc1OC`: the B-score was -0.233 (inactive). Regarding `O=C(OCC(=O)c1cccs1)C1=COCCO1`, the B-score is -0.115 (inactive). As to `Cc1noc(C)c1CSc1nc2cc(S(=O)(=O)N3CCOCC3)ccc2o1`, the B-score was -0.0272 (inactive). As to `CN(C)CCCNc1c2c(c(C#N)c3nc4ccccc4n13)CCC2`, the B-score was 0.715 (inactive). `CCC(Oc1ccccc1)C(=O)NCc1cccnc1` (centres undefined): the B-score was -0.899 (inactive).

As for `CCOP1(=O)C=C(C(C)(C)C)OC1c1ccc(F)cc1` (centres undefined), the B-score is -0.203 (inactive).

`Cn1c(=O)c2c(nc(NCCc3ccccc3)n2Cc2ccccc2)n(C)c1=O`: the B-score was -0.39 (inactive). The result for `COc1ccccc1NC1=NC2(CCCC2)N=C(N)N1` reads 0.458 (inactive). Consider `COc1ccc(-c2nnco2)cc1OC`, for which the B-score is 0.77 (inactive). In the case of `COc1cc2c(cc1NC(=O)CN1CCN(S(=O)(=O)c3ccc(F)cc3)CC1)oc1ccccc12`, the B-score is -1.04 (inactive). As to `CCC1=C(C(=O)OC)C(c2cc(OC)ccc2OC)C(C#N)=C(N)O1` (centres undefined), the B-score is -0.762 (inactive).

Take `COc1cccc2c(C)c(C(=O)O)[nH]c12`: the B-score is -2.07 (active). As to `CCOC(=O)N1CCN(Cc2oc(CO)cc(=O)c2O)CC1`, the B-score was 0.262 (inactive). Turning to `COc1ccccc1NC1=NC(c2ccc(Cl)cc2)N=C(N)N1` (centres undefined), the B-score was 2.75 (active). `O=C(CCSc1ccccc1)NCCSc1ccccn1`: the B-score was -0.157 (inactive). The result for `O=C(c1ccccc1)c1cccn1CC(=O)N1CCN(c2ccc(F)cc2)CC1` reads -0.56 (inactive).

`CCOC(=O)c1cc(-c2ccc(Cl)s2)nc2c1c(C)nn2C`: the B-score is 0.0112 (inactive). As for `O=S1(=O)CC(NCc2ccccc2)C(Nc2ccc(Cl)cc2)C1` (centres undefined), the B-score is -0.0591 (inactive). With `COc1ccc(NS(=O)(=O)c2ccc(NC(C)=O)cc2)cc1OC`, the B-score is 0.127 (inactive). `FC(F)(F)COc1nc(N2CCCCC2)nc(N2CCNCC2)n1`: the B-score is 6.73 (active).

Take `CCOc1ccc(CN(Cc2ccco2)C(c2cccs2)c2nnnn2C(C)(C)C)cc1` (centres undefined): the B-score is 17.1 (active). Regarding `CCOc1ccc(NC(=O)CC2NCCNC2=O)cc1` (centres undefined), the B-score was 0.571 (inactive). For `O=C1c2ccccc2C(=O)N1CCc1nn[nH]n1` the value was 0.641 (inactive); for `Cc1cc(C)c2nc(N3CCCC3)c(C#N)cc2c1`, 0.391 (inactive); for `CCc1nc(Nc2ccc3nccnc3c2)c2oc3ccccc3c2n1`, 3.77 (active).

As to `COc1ccc(-c2nn(-c3ccccc3)cc2C(=O)Nc2nc(CC(C)=O)ns2)cc1`, the B-score was 0.649 (inactive). Regarding `Cc1nc2sc(C(c3ccco3)N3CCC4(CC3)OCCO4)c(O)n2n1` (centres undefined), the B-score was -0.0511 (inactive).

For the compound `CCN=C1SC(CC(=O)Nc2ccc(C)cc2)C(=O)N1CC` (centres undefined), the B-score is 5.15 (active).

`O=C(CC1Nc2ccccc2NC1=O)Nc1ccccc1` (centres undefined): the B-score was 3.46 (active).

Turning to `Cc1oc(CC(C)C)c(CN2CCCC2)c1C(=O)O`, the B-score was 0.845 (inactive). The result for `CCOC(=O)c1cc2n(c1N)-c1ccccc1C2=O` reads 145 (active). On to `CCC(=O)Nc1ccc(C(=O)Nc2ccc3c(c2)C(=O)N(CC2CCCO2)C3=O)cc1` (centres undefined), for which the B-score was 0.81 (inactive). With `CC1=NC2(CCCc3c2no[n+]3[O-])N(O)C1(C)C` (centres undefined), the B-score is -0.303 (inactive). For the compound `CSCCC(NC(=O)c1ccc(=O)n(C)n1)c1nc2ccccc2[nH]1` (centres undefined), the B-score is -1.57 (inactive). Take `O=C(NCCSc1ccccc1)c1ccco1`: the B-score was 0.47 (inactive). For `CCOc1cccc(/C(O)=C2/C(=O)C(=O)N(CCOC)C2c2ccncc2)c1` (centres undefined), the B-score is -0.0327 (inactive). As for `COc1ccc(C(c2nnnn2C2CCCCC2)N2CCN(c3ccccc3F)CC2)cc1` (centres undefined), the B-score was -0.721 (inactive).

For `COc1ccccc1NC(=O)CSc1nc2sc(C)c(C)c2c(=O)n1Cc1ccco1`, the B-score is -1.75 (inactive). Regarding `CCn1c(NCCc2ccc(OC)c(OC)c2)nc2c1c(=O)n(C)c(=O)n2C`, the B-score was 3.33 (active). Take `CCOc1ccc(NC(=O)N2CCN(CC)CC2)cc1`: the B-score was -1.38 (inactive). Consider `CCOC(=O)C1CCCN(C(=O)c2ccc(CS(=O)(=O)c3ccc(Br)cc3)o2)C1` (centres undefined), for which the B-score was -2.11 (active).

In the case of `CCOc1cccc(=O)c2c(C)n(CC3CCCO3)c(C)c12` (centres undefined), the B-score is -0.504 (inactive). As for `COc1ccc(C(C(O)C(=O)c2c[nH]c3ccccc23)N2CCN(c3ccccc3)CC2)cc1` (centres undefined), the B-score is 3.3 (active). Turning to `CN1CCN(c2ccc(NC(=O)COc3ccc(Cl)cc3Cl)cc2)CC1`, the B-score is -0.55 (inactive).

Regarding `CSc1ccc(Cl)c(C(=O)OCC(=O)N2CC(C)OC(C)C2)c1` (centres undefined), the B-score is -0.691 (inactive). `COc1ccccc1N1CCN(C(=O)c2cc(-c3ccc(Cl)c(Cl)c3)on2)CC1`: the B-score was -0.0802 (inactive).

Take `Cc1cccc(C)c1NC(=O)N1CC=C(n2c(=O)[nH]c3ccccc32)CC1`: the B-score was 1.14 (inactive). The result for `COc1ccccc1Nc1nc(N)nc(CN(C)C2CCCCC2)n1` reads 0.169 (inactive).

Turning to `O=C(CC1NCCNC1=O)Nc1ccc(Oc2ccccc2)cc1` (centres undefined), the B-score was 1.02 (inactive). `CCSc1nc(C)nc2c1oc1ccccc12`: the B-score is 0.362 (inactive).

In the case of `O=C(CN(Cc1ccccc1)C(=O)c1ccc2c(c1)OCCO2)NCc1ccc2c(c1)OCO2`, the B-score was 0.89 (inactive). Consider `Cc1cccn2c(=O)c3cc(C(=O)NCc4ccccn4)n(C)c3nc12`, for which the B-score is -0.541 (inactive). As to `O=C(CC(Cc1ccccc1)C(=O)O)NCCc1ccc2c(c1)OCO2` (centres undefined), the B-score was -0.0151 (inactive).

With `O=C(Nc1ccccc1N1CCN(c2ccccc2)CC1)c1cccc(F)c1`, the B-score is -0.048 (inactive).

In the case of `C=CCn1c2ccccc2c2nnc(SC(CC)C(=O)Nc3nc(C)c(C(=O)OCC)s3)nc21` (centres undefined), the B-score was 1.41 (inactive). As for `COc1ccc(OC)c(S(=O)(=O)N(C)CC(=O)N2CCN(c3ccccc3)CC2)c1`, the B-score was 0.148 (inactive). With `Cc1ccc(N2CCN(S(=O)(=O)c3ccc(F)cc3)CC2)c(C)c1`, the B-score is 1.76 (inactive). On to `CN(C)/C=C/c1c(C#N)c(=O)ncn1Cc1ccccc1`, for which the B-score was 1.01 (inactive). In the case of `O=C(CSCc1cccs1)N1CCCC1`, the B-score was 4.57 (active). With `CCCn1c(=O)c(-c2ccccc2)c(O)c2ccccc21`, the B-score was 0.287 (inactive). The result for `COCCCNC(=O)c1c(F)c(F)c(F)c(F)c1F` reads 0.0183 (inactive); that for `CC(=O)Nc1ccc(NC(=O)CN2CCCC(C)C2)c(Cl)c1` (centres undefined), 6.88 (active).

Turning to `O=S(=O)(N1CCOCC1)N1CCN(c2ccccc2F)CC1`, the B-score was 0.0546 (inactive).

Take `CCOc1ccc2cc(C#N)c(SCC(=O)OC)nc2c1`: the B-score is -0.798 (inactive). `O=C(CC1Oc2ccccc2NC1=O)NCCCN1CCN(Cc2ccccc2)CC1` (centres undefined): the B-score was -0.153 (inactive). In the case of `CC(=O)N1CCN(C(=O)Nc2cccc(C(F)(F)F)c2)CC1`, the B-score is 1.54 (inactive). As to `CC(C)C(NC(=O)OCc1ccccc1)C(=O)OCC(=O)N1C(C)CCCC1C` (centres undefined), the B-score is -0.582 (inactive). As to `CCOc1ccc(N2C(=O)CC(N(O)c3ccccc3)C2=O)cc1` (centres undefined), the B-score was 0.335 (inactive). In the case of `Cc1ccc(-c2noc(CN3CCN(Cc4ccccc4)CC3)n2)cc1`, the B-score was -0.531 (inactive). As to `COC(=O)Nc1ncc(CN2C(=O)c3ccccc3C2=O)s1`, the B-score was 0.171 (inactive). For `CCOc1cc(-c2nc3cc(C)ccn3c2NCC2CCCO2)ccc1O` (centres undefined) the value was 5.56 (active); for `CCCCCNC(=O)Cc1ccc(OC)cc1`, 1.29 (inactive). The result for `Cc1ccc(Cn2ccc(NC(=O)c3cc(C(C)C)on3)n2)cc1` reads -1.01 (inactive); that for `c1ccc2c(c1)OCC(CNc1ncnc3nc[nH]c13)O2` (centres undefined), 104 (active). With `CC(=O)OC(C)C[N+](C)(C)C` (centres undefined), the B-score was 53.8 (active). `CC(C)(C)n1nnnc1C(c1cccs1)N(Cc1cccnc1)CC1CCCO1` (centres undefined): the B-score is 0.0241 (inactive). Consider `CCOC(=O)c1sc(NC(=O)CSc2nnc(-c3ccco3)o2)c(C(=O)OCC)c1C`, for which the B-score is -0.0997 (inactive). Consider `c1n[nH]c(NCc2ccc3c(c2)OCO3)n1`, for which the B-score was 2.68 (active). For `CS(=O)(=O)c1ccc2nc(NC(=O)C3CCCCC3)sc2c1` the value was 0.229 (inactive); for `CC(=O)c1c(C)c[nH]c1C`, 0.323 (inactive); for `O=C(CN1CCOCC1)Nc1ccc(NC(=O)CN2CCOCC2)c(Cl)c1`, -0.0117 (inactive). For `CCOC(=O)c1cc2n(c1C)-c1ccccc1C2=O`, the B-score is 0.122 (inactive). With `CCOC(=O)N1CCN(C(=O)CSc2nnc(-c3c[nH]c4ccccc34)n2CCOC)CC1`, the B-score was 0.791 (inactive). Consider `O=C(COc1ccccc1)NCc1ccc2c(c1)OCO2`, for which the B-score was 0.038 (inactive). For `CC(C)OCCCNc1ncnc2c1[nH]c1ccc(F)cc12`, the B-score was 16.6 (active). As for `CCn1c(Cc2ccccc2)nnc1SCC(=O)Nc1ccccc1`, the B-score is -0.0339 (inactive). As for `COC(=O)c1ccccc1NC(=O)CN(Cc1ccccc1)S(C)(=O)=O`, the B-score was 0.117 (inactive).
